Test results as given in PubChem BioAssay (EPA / NIEHS).
Inconclusive results are not listed. Calls of active or inactive are those of the source. Rule for the calls, unless noted: active = hit-call score of the fitted dose curve at least 0.9, where 1 is the maximum; inactive = score below 0.9.

Assays:
[1] = target: Nuclear respiratory factor 1 (Homo sapiens) (UniProt Q16656); test: ATG_NRF1_CIS: Attagene CIS-FACTORIAL HepG2 Assay for human Nuclear Respiratory Factor 1 (NRF1) Orphan Gene (AID 2282987); details: HepG2 NRF1 cis-element reporter, Attagene multiplex; actives raise or lower the signal
Outline: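 HepG2 cells transiently transfected with multiple reporter transcription units under cis-regulatory promoter control, so endogenous transcription-factor activity is read. After 24 h compound exposure, reporter mRNA quantified by RT-PCR, fluorescent labelling, HpaI digestion and capillary electrophoresis; bidirectional fitting versus DMSO.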

[2] = ATG_NFI_CIS: Attagene CIS-FACTORIAL HepG2 Assay for human Nuclear Factor I (NFI) (AID 2282989); details: HepG2 cis-regulatory reporter, NFI response element transcription; actives raise or lower the signal
Outline: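 HepG2, transient MRTU, 24 h exposure; RNA→cDNA→PCR→FAM label→HpaI→CE fluorescence. Bidirectional fit, DMSO = baseline.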

[3] = target: Myc proto-oncogene protein (Homo sapiens) (UniProt P01106); test: ATG_Myc_CIS: Attagene CIS-FACTORIAL HepG2 Assay for human Myelocytomatosis (Myc) Proto-Oncogene Transcription Factor (AID 2282990); details: HepG2, Attagene cis-reporter transcription factor activity; actives raise or lower the signal
Outline: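 Fluorescence intensity of reporter-specific cDNA fragments, separated by capillary electrophoresis, gives the signal. Transfected HepG2 cells carrying cis-promoter reporter constructs are incubated with compound for 24 h; DMSO serves as baseline.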

[4] = ATG_NRF2_ARE_CIS: Attagene CIS-FACTORIAL HepG2 Assay for human Nuclear Factor Erythroid 2 Related Factor 2 (NFR2) response to Antioxidant Response Elements (ARE) (AID 2282992); details: HepG2 Attagene ARE/NRF2 reporter, transcription factor activity; actives raise or lower the signal;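 for AC50: reporter mRNA level measured by RT-PCR and capillary electrophoresis fluorescence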
Outline: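 HepG2 cells transiently transfected with multiplexed cis-regulated reporter transcription units measure endogenous transcription factor activity. Reporter mRNA at 24 h is quantified by RT-PCR, fluorescent labelling and capillary electrophoresis, with bidirectional fitting relative to DMSO.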

[5] = ATG_Oct_MLP_CIS: Attagene CIS-FACTORIAL HepG2 Assay for human Octamer-Binding Transcription Factor (Oct) (AID 2282993); details: HepG2 Attagene cis-factorial Oct reporter, mRNA; actives raise or lower the signal
Outline: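 Multiplexed cis-reporter assay in human liver HepG2 cells, 24 h incubation. Reporter RNA amplified and labelled, then resolved by capillary electrophoresis; DMSO serves as negative control and baseline.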

[6] = BSK_3C_TissueFactor: BioMAP Diversity Plus: 3C Assay for Tissue Factor Biomarker Activity (AID 2282997); details: BioMAP 3C HUVEC, tissue factor biomarker readout; actives raise or lower the signal
Outline: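 Primary human umbilical vein endothelial cells in the 3C system were exposed to test chemical for 24 h, then Tissue Factor measured by ELISA. Activity was fitted bidirectionally against DMSO as negative control and baseline.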

[7] = BSK_3C_uPAR: BioMAP Diversity Plus: 3C Assay for Urokinase-type plasminogen activator receptor (uPAR) Biomarker Activity (AID 2282998); details: BioMAP 3C HUVEC, uPAR biomarker ELISA; actives raise or lower the signal
Outline: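 Dose primary human umbilical vein endothelial cells, incubate 24 h, measure cell-surface uPAR by ELISA, then fit the signal in both directions against the DMSO negative control.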

[8] = BSK_3C_VCAM1: BioMAP Diversity Plus: 3C Assay for Vascular cell adhesion molecule 1 (VCAM1) Biomarker Activity (AID 2282999); details: BioMAP 3C HUVEC, VCAM1 ELISA, cytokine-stimulated; actives raise or lower the signal
Outline: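 Human umbilical vein endothelial cells (3C system), biomarker read by ELISA 24 h after dosing; bidirectional fit against DMSO baseline. Cytotoxicity tracked by SRB total-protein staining in parallel cultures at biomarker time.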

[9] = BSK_4H_Eotaxin3: BioMAP Diversity Plus: 4H Assay for Eotaxin 3 Biomarker Activity (AID 2283000); details: primary human endothelial cells (HUVEC); actives raise or lower the signal
Outline: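 HUVEC, 24 h post-dose, ELISA for Eotaxin-3/CCL26. Gain or loss of signal fitted bidirectionally vs DMSO baseline.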

[10] = target: human Peroxisome Proliferator-activated Receptor alpha (PPARa), PPARA (gene 5465) (UniProt Q07869); test: ATG_PPARa_TRANS: Attagene TRANS-FACTORIAL HepG2 Assay for human Peroxisome Proliferator-activated Receptor alpha (PPARa) (AID 2283001; active = hit-call score of the fitted dose curve at least 0.9, where 1 is the maximum)
Outline: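 Measures transcriptional activity of an exogenous chimeric PPARa-Gal4 protein in transiently transfected HepG2 cells after 24 h dosing. Reporter mRNA quantified via RT-PCR and capillary electrophoresis; DMSO served as negative control.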

[11] = target: human Peroxisome Proliferator-activated Receptor delta (PPARd), PPARD (gene 5467) (UniProt Q03181); test: ATG_PPARd_TRANS: Attagene TRANS-FACTORIAL HepG2 Assay for human Peroxisome Proliferator-activated Receptor delta (PPARd) (AID 2283002; active = hit-call score of the fitted dose curve at least 0.9, where 1 is the maximum)
Outline: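 Fluorescence from capillary electrophoresis of labelled RT-PCR reporter fragments gives the signal; DMSO sets baseline. Cells: HepG2 transiently carrying GAL4-UAS reporter units plus chimeric nuclear receptor-Gal4 proteins, exposed to chemicals for 24 h.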

[12] = read-out: Intercellular Adhesion Molecule 1 (ICAM1), ICAM1 (gene 3383); test: BSK_3C_ICAM1: BioMAP Diversity Plus: 3C Assay for Intercellular Adhesion Molecule 1 (ICAM1) Biomarker Activity (AID 2283003); details: primary human endothelial cells (HUVEC); actives raise or lower the signal
Outline: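 Primary human umbilical vein endothelial cells in the BioMAP 3C system were exposed to chemicals for 24 h, then ICAM-1 was quantified by ELISA. Activity was fitted bidirectionally against the DMSO negative control baseline.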

[13] = target: human Retinoic Acid Receptor beta (RARb), RARB (gene 5915) (UniProt P10826); test: ATG_RARb_TRANS: Attagene TRANS-FACTORIAL HepG2 Assay for human Retinoic Acid Receptor beta (AID 2283004; active = hit-call score of the fitted dose curve at least 0.9, where 1 is the maximum)
Outline: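 HepG2 cells transiently transfected with multiplexed GAL4-UAS reporter units expressing chimeric NR–Gal4 fusions; 24 h compound exposure. Reporter mRNA quantified by RT-PCR, 6-FAM labelling, HpaI digestion and capillary electrophoresis; gain-of-signal fitted against DMSO baseline.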

[14] = BSK_3C_Proliferation: Cell Proliferation Assessment in the BioMAP Diversity Plus: 3C Assay (AID 2283006); details: primary human endothelial cells (HUVEC);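 for AC50: potency may reflect either rise or fall in cell number versus DMSO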
Outline: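 Human umbilical vein endothelial cells were grown sub-confluent and exposed to chemical for 48 h, then fixed with 10% TCA and stained with 0.1% sulforhodamine B; absorbance at 560 nm gave relative cell number, fitted bidirectionally against DMSO baseline.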

[15] = target: Peroxisome proliferator-activated receptor gamma (Homo sapiens) (UniProt P37231); test: ATG_PPARg_TRANS: Attagene TRANS-FACTORIAL HepG2 Assay for human Peroxisome Proliferator-activated Receptor-gamma (PPARg) (AID 2283007; active = hit-call score of the fitted dose curve at least 0.9, where 1 is the maximum)
Outline: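 HepG2 cells transiently transfected with multiplexed GAL4-UAS reporter units and exogenous chimeric NR-Gal4 proteins; reporter mRNA quantified after 24 h compound exposure by RT-PCR, fluorescent labelling, HpaI digestion and capillary electrophoresis; gain-of-signal fitted versus DMSO baseline.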

[16] = target: Nuclear receptor subfamily 1 group I member 2 (Homo sapiens) (UniProt O75469); test: ATG_PXR_TRANS: Attagene TRANS-FACTORIAL HepG2 Assay for human Pregnane X Receptor (PXR) (AID 2283008; active = hit-call score of the fitted dose curve at least 0.9, where 1 is the maximum)
Outline: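 HepG2 cells transiently transfected with multiple reporter units, here a PXR-GAL4 chimera driving a GAL4-UAS reporter; 24 h compound exposure. Reporter mRNA measured by RT-PCR, FAM labelling and capillary electrophoresis; gain of signal fitted against DMSO baseline.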

[17] = target: human RAR-related Orphan Receptor beta (RORb), RORB (gene 6096) (UniProt Q92753); test: ATG_RORb_TRANS: Attagene TRANS-FACTORIAL HepG2 Assay for human RAR-related Orphan Receptor beta (RORb) (AID 2283010; active = hit-call score of the fitted dose curve at least 0.9, where 1 is the maximum)
Outline: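 HepG2 cells were transiently transfected with multiplexed GAL4-UAS reporter units expressing chimeric nuclear receptor–GAL4 proteins, then dosed for 24 h. Reporter mRNA was quantified by RT-PCR with fluorescent labelling and capillary electrophoresis; gain of signal was fitted relative to DMSO.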

[18] = target: Cellular tumor antigen p53 (Homo sapiens) (UniProt P04637); test: ATG_p53_CIS: Attagene CIS-FACTORIAL HepG2 Assay for human p53 Transcription Factor (AID 2282994); details: HepG2 p53 cis-element reporter, Attagene mRNA; actives raise or lower the signal
Outline: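 HepG2 cells transiently transfected with multiplexed cis-regulated reporter transcription units read endogenous TF activity. After 24 h compound exposure, reporter mRNA was quantified by RT-PCR, fluorescent labelling, HpaI digestion and capillary electrophoresis; bidirectional fits versus DMSO baseline.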

[19] = target: Retinoic acid receptor alpha (Homo sapiens) (UniProt P10276); test: ATG_RARa_TRANS: Attagene TRANS-FACTORIAL HepG2 Assay for human Retinoic Acid Receptor alpha (RARa) (AID 2283005; active = hit-call score of the fitted dose curve at least 0.9, where 1 is the maximum)
Outline: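 HepG2 transiently transfected with multiplex GAL4-UAS reporter units including a human RARa–GAL4 chimera; 24 h compound exposure. Reporter mRNA quantified by RT-PCR, 6-FAM labeling and capillary electrophoresis; gain of signal versus DMSO.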

[20] = ATG_NF_kB_CIS: Attagene CIS-FACTORIAL HepG2 Assay for human Nuclear Factor Kappa B (NF-kB) (AID 2282991); details: HepG2 Attagene cis-factorial NF-kB reporter mRNA; actives raise or lower the signal
Outline: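 HepG2 cells transiently transfected with multiplexed cis-element reporter units measuring endogenous transcription factor activity; reporter mRNA read 24 h after dosing by RT-PCR, fluorescent labelling, HpaI digestion and capillary electrophoresis. Bidirectional fit against DMSO baseline.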

Measured: AC50

Sequence of Cellular tumor antigen p53 (Homo sapiens) (P04637 whole entry, looked up): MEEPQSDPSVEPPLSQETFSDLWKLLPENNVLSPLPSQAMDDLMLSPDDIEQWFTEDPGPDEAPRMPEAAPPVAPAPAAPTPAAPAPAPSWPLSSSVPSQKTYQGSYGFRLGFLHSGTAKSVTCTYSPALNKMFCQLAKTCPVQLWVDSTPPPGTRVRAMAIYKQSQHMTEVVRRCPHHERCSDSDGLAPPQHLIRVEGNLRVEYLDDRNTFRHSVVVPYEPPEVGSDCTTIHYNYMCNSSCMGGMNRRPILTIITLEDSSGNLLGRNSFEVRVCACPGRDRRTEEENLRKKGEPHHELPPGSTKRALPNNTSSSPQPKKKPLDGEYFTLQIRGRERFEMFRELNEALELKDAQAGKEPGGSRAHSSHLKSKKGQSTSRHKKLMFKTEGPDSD
Sequence of Retinoic acid receptor alpha (Homo sapiens) (P10276 whole entry, looked up, the tested form may be a part): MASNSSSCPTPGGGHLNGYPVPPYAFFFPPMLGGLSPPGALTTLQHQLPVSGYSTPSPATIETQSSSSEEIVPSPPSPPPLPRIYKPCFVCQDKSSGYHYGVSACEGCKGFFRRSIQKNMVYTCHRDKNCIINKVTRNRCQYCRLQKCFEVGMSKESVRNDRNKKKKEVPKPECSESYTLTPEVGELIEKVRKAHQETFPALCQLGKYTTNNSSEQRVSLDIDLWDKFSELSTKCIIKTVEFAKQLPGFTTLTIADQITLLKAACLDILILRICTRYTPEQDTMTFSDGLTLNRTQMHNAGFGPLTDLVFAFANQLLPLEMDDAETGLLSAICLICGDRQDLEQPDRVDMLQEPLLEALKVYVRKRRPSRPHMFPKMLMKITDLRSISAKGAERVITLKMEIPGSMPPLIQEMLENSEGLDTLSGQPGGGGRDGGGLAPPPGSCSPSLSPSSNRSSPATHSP
Sequence of human RAR-related Orphan Receptor beta (RORb), RORB (gene 6096) (Q92753 whole entry, looked up, the tested form may be a part): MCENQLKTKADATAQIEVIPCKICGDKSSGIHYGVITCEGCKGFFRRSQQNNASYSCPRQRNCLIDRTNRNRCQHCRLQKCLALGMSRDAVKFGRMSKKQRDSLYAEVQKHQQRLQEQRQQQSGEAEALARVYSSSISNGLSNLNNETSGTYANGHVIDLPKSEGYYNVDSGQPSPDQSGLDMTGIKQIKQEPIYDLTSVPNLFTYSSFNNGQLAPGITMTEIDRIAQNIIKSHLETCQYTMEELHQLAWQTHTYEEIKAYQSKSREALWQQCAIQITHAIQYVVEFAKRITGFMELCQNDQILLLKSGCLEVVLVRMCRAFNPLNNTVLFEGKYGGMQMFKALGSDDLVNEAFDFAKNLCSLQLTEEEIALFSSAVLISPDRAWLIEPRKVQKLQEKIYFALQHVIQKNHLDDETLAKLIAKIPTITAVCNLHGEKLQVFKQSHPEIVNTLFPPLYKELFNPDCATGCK
Sequence of Nuclear respiratory factor 1 (Homo sapiens) (Q16656 whole entry, looked up): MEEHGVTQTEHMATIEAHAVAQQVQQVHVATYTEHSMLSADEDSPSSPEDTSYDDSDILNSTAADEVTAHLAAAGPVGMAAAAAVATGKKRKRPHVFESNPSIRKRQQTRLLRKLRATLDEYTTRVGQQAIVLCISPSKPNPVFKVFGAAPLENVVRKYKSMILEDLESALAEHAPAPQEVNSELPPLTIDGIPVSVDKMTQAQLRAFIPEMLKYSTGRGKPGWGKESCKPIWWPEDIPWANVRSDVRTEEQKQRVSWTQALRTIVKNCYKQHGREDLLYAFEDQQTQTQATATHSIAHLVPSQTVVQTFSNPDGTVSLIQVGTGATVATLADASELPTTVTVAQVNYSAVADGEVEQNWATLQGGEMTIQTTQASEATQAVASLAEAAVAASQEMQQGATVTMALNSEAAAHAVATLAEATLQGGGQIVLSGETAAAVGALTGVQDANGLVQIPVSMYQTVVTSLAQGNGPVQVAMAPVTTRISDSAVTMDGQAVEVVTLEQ
Sequence of human Peroxisome Proliferator-activated Receptor delta (PPARd), PPARD (gene 5467) (Q03181 whole entry, looked up, the tested form may be a part): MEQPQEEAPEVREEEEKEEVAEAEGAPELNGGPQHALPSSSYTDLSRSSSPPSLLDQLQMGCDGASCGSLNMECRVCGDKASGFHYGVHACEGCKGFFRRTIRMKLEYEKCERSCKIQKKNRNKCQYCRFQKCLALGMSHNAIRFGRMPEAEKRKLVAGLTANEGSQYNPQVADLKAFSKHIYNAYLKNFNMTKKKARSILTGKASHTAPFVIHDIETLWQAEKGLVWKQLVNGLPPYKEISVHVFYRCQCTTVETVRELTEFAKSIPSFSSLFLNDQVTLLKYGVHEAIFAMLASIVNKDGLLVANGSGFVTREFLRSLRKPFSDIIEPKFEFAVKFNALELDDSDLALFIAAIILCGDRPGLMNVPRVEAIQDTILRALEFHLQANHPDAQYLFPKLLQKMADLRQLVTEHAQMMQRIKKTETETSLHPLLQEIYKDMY
Sequence of human Peroxisome Proliferator-activated Receptor alpha (PPARa), PPARA (gene 5465) (Q07869 whole entry, looked up, the tested form may be a part): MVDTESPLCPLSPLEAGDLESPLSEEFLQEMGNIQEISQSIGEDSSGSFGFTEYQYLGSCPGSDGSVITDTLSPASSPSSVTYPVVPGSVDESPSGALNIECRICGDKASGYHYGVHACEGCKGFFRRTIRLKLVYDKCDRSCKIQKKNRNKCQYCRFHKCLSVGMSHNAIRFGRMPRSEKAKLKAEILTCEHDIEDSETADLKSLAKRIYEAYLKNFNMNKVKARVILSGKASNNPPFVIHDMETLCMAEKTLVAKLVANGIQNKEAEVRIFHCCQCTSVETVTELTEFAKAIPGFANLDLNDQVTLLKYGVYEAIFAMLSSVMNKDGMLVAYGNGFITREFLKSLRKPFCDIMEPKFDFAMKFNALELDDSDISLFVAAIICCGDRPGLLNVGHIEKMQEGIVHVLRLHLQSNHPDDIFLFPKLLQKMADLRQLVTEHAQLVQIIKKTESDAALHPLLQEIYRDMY
Sequence of Myc proto-oncogene protein (Homo sapiens) (P01106 whole entry, looked up, the tested form may be a part): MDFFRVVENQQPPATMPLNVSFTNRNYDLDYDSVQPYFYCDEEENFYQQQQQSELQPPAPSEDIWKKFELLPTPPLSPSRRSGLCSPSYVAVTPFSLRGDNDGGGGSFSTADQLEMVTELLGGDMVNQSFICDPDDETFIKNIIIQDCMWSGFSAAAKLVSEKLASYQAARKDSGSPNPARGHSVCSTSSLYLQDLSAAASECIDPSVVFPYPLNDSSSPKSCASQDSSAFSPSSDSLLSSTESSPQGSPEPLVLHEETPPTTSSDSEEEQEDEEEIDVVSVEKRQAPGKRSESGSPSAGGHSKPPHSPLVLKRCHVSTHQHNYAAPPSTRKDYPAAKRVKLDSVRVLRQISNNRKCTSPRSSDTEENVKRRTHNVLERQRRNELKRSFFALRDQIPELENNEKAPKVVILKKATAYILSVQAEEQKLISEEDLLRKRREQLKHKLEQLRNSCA
Sequence of Peroxisome proliferator-activated receptor gamma (Homo sapiens) (P37231 whole entry, looked up, the tested form may be a part): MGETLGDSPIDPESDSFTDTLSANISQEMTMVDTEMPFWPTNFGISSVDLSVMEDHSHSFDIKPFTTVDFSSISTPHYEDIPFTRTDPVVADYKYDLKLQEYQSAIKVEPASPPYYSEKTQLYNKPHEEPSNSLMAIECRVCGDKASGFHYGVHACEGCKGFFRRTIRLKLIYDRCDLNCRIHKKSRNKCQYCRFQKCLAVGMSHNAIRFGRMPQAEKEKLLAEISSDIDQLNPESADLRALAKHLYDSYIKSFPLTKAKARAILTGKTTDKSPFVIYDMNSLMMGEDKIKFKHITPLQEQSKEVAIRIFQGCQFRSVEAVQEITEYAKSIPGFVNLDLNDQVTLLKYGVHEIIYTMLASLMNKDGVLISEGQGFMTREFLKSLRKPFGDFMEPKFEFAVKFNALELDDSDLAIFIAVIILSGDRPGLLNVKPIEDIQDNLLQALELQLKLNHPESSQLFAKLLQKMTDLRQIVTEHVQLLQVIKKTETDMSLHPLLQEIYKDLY
Sequence of Nuclear receptor subfamily 1 group I member 2 (Homo sapiens) (O75469 whole entry, looked up, the tested form may be a part): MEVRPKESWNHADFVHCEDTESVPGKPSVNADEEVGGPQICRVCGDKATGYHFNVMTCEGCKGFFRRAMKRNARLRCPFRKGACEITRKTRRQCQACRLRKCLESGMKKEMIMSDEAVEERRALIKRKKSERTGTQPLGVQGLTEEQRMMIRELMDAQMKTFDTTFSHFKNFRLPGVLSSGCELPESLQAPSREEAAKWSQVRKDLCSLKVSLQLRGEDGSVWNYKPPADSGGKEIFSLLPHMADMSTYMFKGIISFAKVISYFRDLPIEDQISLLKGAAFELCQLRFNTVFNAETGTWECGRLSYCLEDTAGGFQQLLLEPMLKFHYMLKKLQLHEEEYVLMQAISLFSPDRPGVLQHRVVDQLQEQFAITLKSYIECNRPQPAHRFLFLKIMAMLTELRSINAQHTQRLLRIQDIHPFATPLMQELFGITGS
Sequence of human Retinoic Acid Receptor beta (RARb), RARB (gene 5915) (P10826 whole entry, looked up, the tested form may be a part): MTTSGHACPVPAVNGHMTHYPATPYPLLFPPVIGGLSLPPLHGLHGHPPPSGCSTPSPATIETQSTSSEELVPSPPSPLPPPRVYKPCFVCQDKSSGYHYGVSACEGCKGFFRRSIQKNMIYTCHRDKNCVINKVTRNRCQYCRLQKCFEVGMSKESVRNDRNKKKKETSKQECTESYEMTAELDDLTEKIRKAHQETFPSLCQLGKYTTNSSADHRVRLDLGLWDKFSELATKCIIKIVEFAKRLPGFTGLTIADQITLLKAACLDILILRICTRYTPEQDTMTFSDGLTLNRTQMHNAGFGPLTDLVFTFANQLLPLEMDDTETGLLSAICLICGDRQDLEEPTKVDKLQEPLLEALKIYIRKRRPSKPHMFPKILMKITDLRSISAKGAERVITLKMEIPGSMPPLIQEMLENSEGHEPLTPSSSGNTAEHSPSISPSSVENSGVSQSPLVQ

O=C1CCCO1
not listed: [16] | [17] | [18] | [19] | [20]
inactive: all other assays above

[Cl-].[Cl-].[Hg+2]
active: [4] 5.59 µM | [6] 34.8 µM | [7] 34.1 µM | [8] 20 µM | [9] 30.9 µM
inactive: [1] | [2] | [3] | [5] | [12] | [15] | [16] | [17]

CCCCCCCCCCCCCN1CC(C)OC(C)C1 (stereo not drawn)
active: [4] 47 µM | [16] 26.2 µM
not listed: [10] | [13] | [14] | [17] | [19] | [20]
inactive: all other assays above

Clc1ccc(Cl)c(Cl)c1
inactive: [1] | [2] | [3] | [4] | [6] | [9] | [11] | [12] | [19] | [15]

Nc1ccc(N=Nc2ccccc2)cc1
active: [4] 3.6 µM | [14] 12.2 µM | [15] 100 µM
not listed: [5] | [7] | [11] | [17] | [20]
inactive: all other assays above

CC(C)COC(=O)c1ccccc1C(=O)OCC(C)C
inactive: [1] | [2] | [3] | [9] | [10] | [12]
active: [4] 36 µM | [5] 83 µM | [6] 12.4 µM | [14] 28.6 µM | [15] 44.6 µM

C1=Cc2cccc3cccc1c23
not listed: [5] | [7] | [8] | [10] | [13] | [17] | [18]
inactive: all other assays above

Cc1ccc([N+](=O)[O-])cc1
inactive: [1] | [2] | [3] | [4] | [6] | [7] | [9] | [11] | [12] | [16]

Nc1cc(Cl)cc(C(=O)O)c1Cl
not listed: [5] | [7] | [13] | [16] | [19] | [20]
inactive: all other assays above

ClCCOCCCl
inactive: [1] | [2] | [3] | [20] | [4] | [6] | [9] | [11] | [12] | [15] | [16]

CS(=O)(=O)NC(=O)c1cc(Oc2ccc(C(F)(F)F)cc2Cl)ccc1[N+](=O)[O-]
active: [15] 30.3 µM | [16] 7.65 µM
not listed: [7] | [8] | [11] | [17] | [18] | [20]
inactive: all other assays above

COc1cc(C=O)cc2c1[C@H](COC(N)=O)[C@]1(OC(C)=O)ON2C[C@H]2[C@@H]1N2C(C)=O
active: [2] 52 µM | [3] 7.48 µM | [4] 17 µM | [5] 0.179 µM | [6] 6.64 µM | [9] 6.01 µM | [12] 23.3 µM
inactive: [1] | [10] | [11] | [15]

CNC(=O)Oc1cccc2c1OC(C)(C)C2
not listed: [7] | [10] | [13] | [14] | [18] | [19] | [20]
inactive: all other assays above

c1ccc(C2CO2)cc1 (stereo not drawn)
not listed: [11] | [13] | [16] | [17] | [18] | [19] | [20]
inactive: all other assays above

OCCCBr
inactive: [1] | [2] | [3] | [20] | [4] | [6] | [9] | [11] | [12] | [14] | [16]
